Experimental data reported in the supplement of paper PMC13380429.

Test system: Vero E6 infected with SARS-CoV-2
Assay: inhibition of SARS-CoV-2 cytopathic effect; higher = more antiviral protection, active = above 15
Details: 48 h

Measured: inhibition of SARS-CoV-2 cytopathic effect

O=C(Nc1nc2cccc(-c3ccc(CN4CCS(=O)(=O)CC4)cc3)n2n1)C1CC1 [filgotinib]
inactive: 1 nM -1.13% | 8.33 nM -1.84% | 100 nM 4.15% | 833.33 nM 3.84% | 10000 nM -1.27%

CC[C@]12CCCN3CCc4c(n(c5ccccc45)[C@@](O)(C(=O)OC)C1)[C@@H]32 [vincamine]
inactive: 1 nM 0.28% | 8.33 nM 2.12% | 100 nM 0.98% | 833.33 nM -2.3% | 10000 nM -1.71%

CC(=O)OCC1=C(C(=O)O)N2C(=O)[C@@H](NC(=O)CCCC(N)C(=O)O)C2SC1 (stereo not given in full) [cephalosporin-c-zn]
inactive: 1 nM -4.01% | 8.33 nM -0.13% | 100 nM -2.05% | 833.33 nM 3.87% | 10000 nM 1.87%

N#CC(c1ccccc1)(c1ccccc1)c1ccccc1Cl
inactive: 1 nM 2.09% | 8.33 nM 1.23% | 100 nM 3.05% | 833.33 nM 3.49% | 10000 nM 3.88%

O/N=C/c1ccc(-c2ccc(O)c(F)c2)c(Cl)c1O
inactive: 1 nM -3.41% | 8.33 nM -2.33% | 100 nM -2.06% | 833.33 nM -0.62% | 10000 nM -12.8%

CC(=O)c1c(C)c2cnc(Nc3ccc(N4CCNCC4)cn3)nc2n(C2CCCC2)c1=O [palbociclib]
inactive: 1 nM 2.16% | 8.33 nM 0.47% | 100 nM -4.3% | 833.33 nM -0.35% | 10000 nM 5.01%

CCOC1O[C@H]([C@@H](COCc2ccccc2)OCc2ccccc2)[C@H](OCc2ccccc2)[C@H]1O (stereo not given in full) [tribenoside]
inactive: 1 nM -7.21% | 8.33 nM -1.54% | 100 nM -0.86% | 833.33 nM 0.08% | 10000 nM 1.9%
